Laboratory results as given in PubChem BioAssay (Tox21).
“And” between values parts separate entries of the source, which are not always exact repeats. Identical values can stand only once. Inconclusive results are not listed. Where a call stands in place of a potency, no number is given. Unmarked numbers belong to inactive results. The source made the active and inactive calls. The call rests on the fitted dose curve; in most records, active means well fitted cell-killing curve with a large enough effect in the repeat runs; inconclusive means weak or mixed curves, or effect the other way; inactive means flat fitted curve, though single readings scatter.

Legend:
[1] = cAMP Responsive Elements (CRE) small molecule antagonists, cell-based qHTS assay: qHTS cell viability counter screen (AID 2060913); further: nearly all actives have a fitted effect of over 40% in size
Summary of the method: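 Viability of NKH477-stimulated (0.25 uM final) CRE-bla HEK293T cells is measured by CellTiter-Glo luminescence following 3 hrs compound exposure at 37 C.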

[2] = cAMP Responsive Elements (CRE) small molecule agonists, cell-based qHTS assay: qHTS cell viability counter screen (AID 2060914); further: nearly all actives have a fitted effect of over 50% in size
Summary of the method: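 Luminescence read-out (CellTiter-Glo, 30 min RT) of ATP-based viability in CRE-bla HEK 293T cells, run in the same wells as the β-lactamase reporter assay after 3 h compound treatment at 37 °C.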
Potency means the concentration at half of the fitted maximal effect.

Compound	Potency [1]	Potency [2]	viability change, negative = cytotoxic [1]	activity change, negative = cytotoxicity [2]
CC1CCc2cc(F)cc3c(=O)c(C(=O)O)cn1c23 (stereo not given)	inactive	inactive	–	–
CC(=O)c1ccc(O)c(C(N)=O)c1	inactive	inactive	–	–
Oc1ccccc1	inactive	inactive	–	–
CN(C)CCCSc1ccccc1NC(=O)/C=C/c1ccccc1	inactive	inactive	–	–
N[C@H](Cc1c[nH]c2ccccc12)C(=O)O	inactive	inactive	–	–
NNC(=O)c1ccncc1	inactive	inactive	–	–
C/C=C/C=C/CO	inactive	inactive	–	–
CC(C)(C)C(=O)OCOC(=O)C1N2C(=O)CC2S(=O)(=O)C1(C)C (stereo not given)	inactive	inactive	–	–
CCOC(=O)/C=C\C(=O)OCC	inactive	inactive	–	–
CC(=O)NNC(C)=O	inactive	inactive	–	–
O=S1(=O)CCCC1	inactive	inactive	–	–
O=C1NC2CCCCN2C12CCN(CCCN1c3ccccc3CCc3ccc(Cl)cc31)CC2 (stereo not given)	inactive	inactive	–	–
[O]=[Bi]	–	–	-2.63% [at 8.39 µM]	-8.94% [at 8.39 µM]
CC(=O)Nc1ncc([N+](=O)[O-])s1	inactive	inactive	–	–
CC1=NN(c2ccccc2)C(=O)C1	inactive	inactive	–	–
CN1C(=O)N(c2ccccc2Br)Cc2cnc(Nc3ccc4c(c3)OCC(CO)O4)nc21 (stereo not given)	inactive	inactive	–	–
Nc1nc(=S)c2[nH]cnc2[nH]1	inactive	inactive	–	–
c1ccc2ncccc2c1	inactive	inactive	–	–
Cc1cc(C)c(N)cc1C	inactive	inactive	–	–
COCCCOc1ccnc(CS(=O)c2nc3ccccc3[nH]2)c1C (stereo not given)	inactive	inactive	–	–
CCN(C(=O)c1cc(C)cc(OC[C@H](C)Nc2ccncc2)c1)C(C)C	inactive	inactive	–	–
C(=C\c1ccccc1)/CN1CCN(C(c2ccccc2)c2ccccc2)CC1	inactive	inactive	–	–
O=C(O)CCCC(=O)O	inactive	inactive	–	–
O=C1C=CC(=O)O1	inactive	inactive	–	–

Compound	Potency [1]	Potency [2]	viability change, negative = cytotoxic [1]	activity change, negative = cytotoxicity [2]
CCCN(C1CCN(C(=O)C2CCNCC2)CC1)[C@@H]1CCc2ccc(OC)cc2C1	inactive	inactive	–	–
Cc1ccccc1CCO	inactive	inactive	–	–
NC(=O)C1(N2CCCCC2)CCN(CCCC(=O)c2ccc(F)cc2)CC1	inactive	inactive	–	–
CC(C)(C)c1cc(CCC(=O)OCCSCCOC(=O)CCc2cc(C(C)(C)C)c(O)c(C(C)(C)C)c2)cc(C(C)(C)C)c1O	inactive	inactive	–	–
Cc1ccccc1N=O	inactive	inactive	–	–
CCOC(=O)CS	inactive	inactive	–	–
CC(=O)OC[C@H]1O[C@@](COC(C)=O)(O[C@H]2O[C@H](COC(C)=O)[C@@H](OC(C)=O)[C@H](OC(C)=O)[C@H]2OC(C)=O)[C@@H](OC(C)=O)[C@@H]1OC(C)=O	inactive	inactive	–	–
CC(C)c1ccccc1C(C)C	inactive	inactive	–	–
c1ccc(Sc2ccccc2)cc1	inactive	inactive	–	–
COc1cc2c(N3CCN(C(=O)Nc4ccc(OC(C)C)cc4)CC3)ncnc2cc1OCCCN1CCCCC1	inactive	inactive	–	–
COc1ccc(/C=C/c2cc(OC)cc(=O)o2)cc1	inactive	inactive	–	–
CC(C)=NNC(N)=S	inactive	inactive	–	–
CCCCCCCCCCCCN1CCOCC1	inactive	inactive	–	–
CC(CN)CCCN (stereo not given)	inactive	inactive	–	–
CNC(=O)Nc1ccc(Cl)c(Cl)c1	inactive	inactive	–	–
C=CCCCCCCCC	inactive	inactive	–	–
CC1=CC[C@H](CC=O)C1(C)C	inactive	inactive	–	–
COc1ccc(O)cc1	inactive	inactive	–	–
Nc1ccn([C@H]2CC[C@@H](CO)O2)c(=O)n1	inactive	inactive	–	–
CC(C)(O)C(=O)c1ccc(OCCO)cc1	inactive	inactive	–	–
CCC[C@H](N[C@@H](C)C(=O)N1[C@H](C(=O)O)C[C@@H]2CCCC[C@@H]21)C(=O)OCC	inactive	inactive	–	–
CCCCCCCC(=O)OCC(O)CO (stereo not given)	inactive	inactive	–	–
CC(=O)c1ccc(OCC(=O)N2CCCCC2)cc1	inactive	inactive	–	–
C#CC(O)CCCCC (stereo not given)	inactive	inactive	–	–

Compound	Potency [1]	Potency [2]	viability change, negative = cytotoxic [1]	activity change, negative = cytotoxicity [2]
CO[Si](OC)(c1ccccc1)c1ccccc1	inactive	inactive	–	–
Nc1cc(S(=O)(=O)O)ccc1S(=O)(=O)O	inactive	inactive	–	–
COc1cc(C)cc(O)c1	inactive	inactive	–	–
CC(C)(C)NCC(O)COc1ccccc1OCC1CCCO1 (stereo not given)	inactive	inactive	–	–
Nc1nnc(-c2ccc([N+](=O)[O-])o2)o1	inactive	inactive	–	–
Cc1ccc(Cl)cc1Cl	inactive	inactive	–	–
CC(CSC(=O)c1ccccc1)C(=O)N1C[C@@H](Sc2ccccc2)C[C@H]1C(=O)O (stereo not given in full)	–	–	1.17% [at 18.9 µM]	-0.289% [at 18.9 µM]
Cc1cc(Cl)c(C)cc1Cl	inactive	inactive	–	–
CNC(=O)c1cnn(-c2nc(N)c3ncn([C@@H]4O[C@H](CO)[C@@H](O)[C@H]4O)c3n2)c1	inactive	inactive	–	–
Clc1nc(Cl)c(Cl)c(Cl)c1Cl	inactive	inactive	–	–
N#CC1(N)CCCCC1	inactive	inactive	–	–
c1ccncc1	inactive	inactive	–	–
Cc1ccc(-c2ccccc2)cc1	inactive	inactive	–	–
CC1=C(/C=C/C(C)=C/C=C/C(C)=C\C(=O)O)C(C)(C)CCC1	inactive	inactive	–	–
C=C(C)C(=O)OCCN(C)C	inactive	inactive	–	–
CCCCOCCOC(=O)COc1ccc(Cl)cc1Cl	inactive	inactive	–	–
CCCCSCCCC	inactive	inactive	–	–
C1CN(SSN2CCOCC2)CCO1	inactive	inactive	–	–
c1ccc(CCCc2ccncc2)cc1	inactive	inactive	–	–
Cc1nc([N+](=O)[O-])cn1-c1ccc([N+](=O)[O-])cc1	inactive	inactive	–	–
COc1cc([N+](=O)[O-])ccc1N	inactive	inactive	–	–
CCCN(CCC)C(=O)SCC	inactive	inactive	–	–
CNC(=O)c1ccccc1	inactive	inactive	–	–
CCCCCCCCCCCCCCO	inactive	inactive	–	–

Compound	Potency [1]	Potency [2]	viability change, negative = cytotoxic [1]	activity change, negative = cytotoxicity [2]
C[C@]12C=CC(=O)C=C1CC[C@@H]1[C@@H]2[C@@H](O)C[C@@]2(C)[C@H]1CC[C@]2(O)C(=O)CO	inactive	inactive	–	–
O=C(O)c1ccccc1Cl	inactive	inactive	–	–
CCC(CC)C(=O)O	inactive	inactive	–	–
O=C(O)C1(C(=O)Nc2ccc(Cl)cc2Cl)CC1	inactive	inactive	–	–
CC(C)N(c1ccccc1)C(C)C	inactive	inactive	–	–
CCN=C1C=CC(=C(c2ccc(N(CC)CC)cc2)c2ccc(N(CC)CC)cc2)c2ccccc21	48.3 µM (active)	30.5 µM (active)	–	–
N[C@@H](Cc1c[nH]c2ccccc12)C(=O)O	inactive	inactive	–	–
Cc1cc(C(C)(C)C)c(O)c(C(C)(C)C)c1	inactive	inactive	–	–
C=C(C)C(=O)OCCCCCCCCCCOC(=O)C(=C)C	inactive	inactive	–	–
CCCCC1CCC(=O)O1 (stereo not given)	inactive	inactive	–	–
O=c1[nH]c(=O)n([C@H]2C[C@H](O)[C@@H](CO)O2)cc1I	inactive	inactive	–	–
C=C(C)C(=O)OCCOCCOCCOC(=O)C(=C)C	inactive	inactive	–	–
CCCCOC(=O)CCCCCCCCC(=O)OCCCC	inactive	inactive	–	–
C/C=C/C=C/COC(=O)C(C)C	inactive	inactive	–	–
Cc1cc(=O)[nH]c(=O)[nH]1	inactive	inactive	–	–
CCCC(=O)O[C@]1(C(=O)CO)CC[C@H]2[C@@H]3CCC4=CC(=O)CC[C@]4(C)[C@H]3[C@@H](O)C[C@@]21C	inactive	inactive	–	–
COC(=O)C1=C(C)NC(C)=C(C(=O)OC)C1c1ccccc1[N+](=O)[O-]	inactive	inactive	–	–
CN(C(=O)CCCOc1ccc2[nH]c(=O)ccc2c1)C1CCCCC1	inactive	inactive	–	–
O=C(O)C1CCC(C(=O)O)CC1 (stereo not given)	inactive	inactive	–	–
CCCCCCCCCCCCCCCCCCOCCO	–	–	-9.04% [at 18.9 µM]	-6.34% [at 18.9 µM]
C=CCOc1c(Br)cc(Br)cc1Br	inactive	inactive	–	–
O=C1OC(=O)c2c(Cl)c(Cl)c(Cl)c(Cl)c21	inactive	inactive	–	–
NC(=S)N/N=C/c1cccnc1	inactive	inactive	–	–
NC(=O)Nc1nc2ccccc2[nH]1	inactive	inactive	–	–

Compound	Potency [1]	Potency [2]	viability change, negative = cytotoxic [1]	activity change, negative = cytotoxicity [2]
N#Cc1ccc(C(c2ccc(C#N)cc2)n2cncn2)cc1	inactive	inactive	–	–
CC/C=C\C/C=C\C/C=C\CCCCCCCC(=O)OC	inactive	inactive	–	–
CCOC(=O)[C@H](O)[C@@H](O)C(=O)OCC	inactive	inactive	–	–
CC(N=C(NC#N)Nc1ccncc1)C(C)(C)C (stereo not given)	inactive	inactive	–	–
CCCCCCCCCCCC(=O)N(C)CC(=O)O	–	–	1.91% [at 8.39 µM]	0.181% [at 8.39 µM]
Cc1cc(-c2ccccc2)nnc1NCCN1CCOCC1	inactive	inactive	–	–
CC(=O)C1C(=O)C=C(C)OC1=O (stereo not given)	inactive	inactive	–	–
IC(I)I	inactive	inactive	–	–
COC(=O)CS	inactive	inactive	–	–
CC(C)(C)NCC(O)COc1cccc2c1CCC(=O)N2 (stereo not given)	inactive	inactive	–	–
CO[Si](CCCCl)(OC)OC	inactive	inactive	–	–
CC(C)(c1cc(Br)c(O)c(Br)c1)c1cc(Br)c(O)c(Br)c1	inactive	inactive	–	–
CCOC(=O)C(=O)CCc1ccccc1	inactive	inactive	–	–
CCC(=O)c1ccc2c(c1)N(CCCN(C)C)c1ccccc1S2	inactive	inactive	–	–
O=C(c1ccccc1)c1ccc(Cl)cc1	inactive	inactive	–	–
C[C@]12CC[C@@H]3c4ccc(O)cc4CC[C@H]3[C@@H]1CC[C@H]2O	inactive	inactive	–	–
CCC(C)(C)C1CCCCC1OC(C)=O (stereo not given)	inactive	inactive	–	–
CCCCCCC(O)CCCCCCCCCCC(=O)OC (stereo not given)	inactive	inactive	–	–
CCCCCCCCCC[N+](C)(C)[O-]	inactive	inactive	–	–
Oc1ccccc1O	inactive	inactive	–	–
C=CC/C=C/C/C=C/C/C=C/C	inactive	inactive	–	–
CCCCCCCCCCCC[N+](C)(C)Cc1ccccc1	60 µM (active) and 59.2 µM (active) and 13.3 µM (active)	53.4 µM (active) and 37.4 µM (active) and 29.8 µM (active)	–	–
CC(C)C[C@H]1C(=O)N2CCC[C@H]2[C@]2(O)O[C@](NC(=O)[C@@H]3C=C4c5cccc6[nH]c(Br)c(c56)C[C@H]4N(C)C3)(C(C)C)C(=O)N12	inactive	inactive	–	–
O=C(O)COc1ccc2ccccc2c1	inactive	inactive	–	–
